Inconclusive results are not listed. A number with no mark means an inactive call. The call rests on the fitted dose curve; in most records, active means well fitted inhibition curve with a large enough effect; inconclusive means small, poorly fitted or top-dose-only effect; inactive means flat fitted curve, though single readings scatter. Where a SMILES comes first, the peptide text is derived from it. [ ]: non-standard residue; d: D form. Hyp = O=C(O)[CH]1C[CH](O)CN1; Phe(ol) = N[CH](CO)Cc1ccccc1; Iva = CC[C](C)(N)C(=O)O; Aib = CC(C)(N)C(=O)O
biological target: Calcium and integrin-binding protein 1 (Homo sapiens) (UniProt Q99828); assay: Primary qHTS for Identification of Calcium Integrin Binding Protein 1 (CIB1) Competitor (AID 1508620); conditions: CIB1-GST / FITC-alphaIIb peptide fluorescence polarization; series mostly up to 114 µM; activity change, negative = inhibition: at the top concentration;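 further: GST tagged CIB1 binding a fluorescein labelled alphaIIb integrin peptide tracer; top concentration of the series differs between compounds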
Sequence (Q99828 whole entry, looked up): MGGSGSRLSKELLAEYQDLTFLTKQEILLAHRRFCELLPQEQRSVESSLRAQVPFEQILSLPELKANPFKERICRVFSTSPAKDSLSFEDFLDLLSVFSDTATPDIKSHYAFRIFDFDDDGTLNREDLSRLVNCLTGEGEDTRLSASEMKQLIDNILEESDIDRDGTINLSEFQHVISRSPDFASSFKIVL
How it was run: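 CIB1-GST (1 uM final) and compound incubated 15 min at room temperature before adding FITC-alphaIIb peptide tracer (100 nM final). Competition for binding read by fluorescence polarization (ex 480, em 540) after another 15 min at room temperature.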
On the % scale 0 is the no-effect control and ±100 the full control effect.

Structure (SMILES) | activity change, negative = inhibition
CCCc1ccc(OCC(=O)N(Cc2nc(-c3cccnc3)no2)C(C)C)cc1 | 0.0245%
CC(C)(O)c1ccn2c(-c3ccc(F)c(-c4ccc(F)cc4C#N)c3)cnc2c1F | 2.09%
CCCCc1c(-c2ccc(OC)cc2)[nH]c2nccnc12 | 5.09%
CN1CCc2cc3c(cc2C(=O)Cc2cc4c(cc2C1)OCO4)OCO3 | -2.23% [at 57.7 µM]
C/C=C(/C)C(=O)O[C@H]1[C@H](OC(=O)/C(C)=C\C)[C@@]23C(CC1(C)C)[C@]1(CCC4[C@@]5(C)CC[C@H](O[C@@H]6O[C@H](C(=O)O)[C@@H](O)[C@H](O[C@@H]7O[C@H](CO)[C@H](O)[C@H](O)[C@H]7O[C@@H]7O[C@@H](C)[C@H](O)[C@@H](O)[C@H]7O[C@@H]7OC[C@@H](O)[C@H](O)[C@H]7O)[C@H]6O[C@@H]6O[C@H](CO)[C@H](O)[C@H](O)[C@H]6O)C(C)(C)C5CC[C@@]4(C)[C@]1(C)C[C@H]2O)O[C@H]3O (some centres undefined) | -2.7% [at 12.4 µM]
Cc1cc(F)c(C(=O)Nc2cccc(-c3nncn3C(C)C)n2)cc1-n1cnc(C2CC2)c1 | 0.135% [at 57.7 µM]
CC(C)(N)c1ncc(-c2ccc(OC(F)(F)F)cc2)[nH]1 | -2.07%
C=C(C)C(=O)O[C@H]1C[C@@](C)(O)C2(O)CCC(C)(/C=C3/OC(=O)C(COC)=C31)O2 (some centres undefined) | -8.25% [at 57.7 µM]
CC(=O)O[C@]1(C(C)=O)CC[C@H]2[C@@H]3CCC4=CC(=O)CCC4=C3[C@@H](c3ccc(N(C)C)cc3)C[C@@]21C | -4.5%
COC1CC(O[C@H]2CC[C@]3(C)C4CC[C@@]5(C)C(=O)[C@]4(CC[C@@H]3C2)CC[C@@H]5C2=CC(=O)OC2)OC(C)C1OC1OC(COC2OC(CO)C(O)C(O)C2O)C(O)C(O)C1O (some centres undefined) | 2.29% [at 30.2 µM]
COc1cc(C(=O)O)ccc1NC(=O)C1NC(CC(C)(C)C)C(C#N)(c2ccc(Cl)cc2F)C1c1cccc(Cl)c1F (centres undefined) | 17%
CN1CCN(c2ccc(Nc3cc(-c4cccc(-n5ccc6cc(C7CC7)cc(F)c6c5=O)c4CO)cn(C)c3=O)nc2)CC1 | -8.37%
COc1ccccc1OCCNCC(O)CCOc1cccc2[nH]c3ccccc3c12 (centres undefined) | 4.79%
C=C1C(=O)O[C@@H]2C[C@@]3(C)CCCC(=C)[C@]3(O)C[C@H]12 | -0.519%
C=C1[C@H]2CC[C@H](C(=O)O)[C@@]23CC[C@H](C3)C1(C)C | 3.23%
COc1ccc2c(c1)C(C(=O)N(Cc1ccc(N(C)C)cc1)c1ccc(C(C)C)cc1)CCC2 (centres undefined) | -0.926%
N#Cc1ccc(COC[C@H]2O[C@@H](n3c(NCc4ccc(Cl)c(Cl)c4)nc4c(N)ncnc43)[C@H](O)[C@@H]2O)cc1 | 1.23% [at 57.7 µM]
CCN(Cc1ccccc1)C(=O)Cn1c(=O)n(C)c2cnc(-c3ccccc3)nc21 | 3.65%
Cc1c(C2=CCN(C(=O)N(C)C(C)C)CC2)nnn1-c1cccnc1F | 4.52%
CC(C)(C)c1ccc(-c2nc3c(N4CCN(Cc5ccc6nccnc6c5)CC4)cccc3[nH]2)cc1 | 5.07%
CN1CCN(Cc2ccc(NC(=O)Cc3ccc(Oc4cc(NC(=O)C5CC5)ncn4)cc3)cc2C(F)(F)F)CC1 | -6.8%
CNCc1cc(-c2ccccc2F)n(S(=O)(=O)c2cccnc2)c1 | 4.88%
CC(C)n1c(=O)c(C(=O)NC2CC3CCC(C2)N3C[C@@H](O)CN(C)S(C)(=O)=O)cc2ccccc21 (some centres undefined) | -0.867%
C/C=C(/C=C(C)/C=C/C=C/C=C(\C)C(=O)C12OC1C(O)(CCO)NC2=O)C(=O)OC (centres undefined) | -1.87% [at 57.7 µM]
COC1CCN(c2cccc(-c3cc(NC(C)=O)nc(-n4nc(C)cc4C)n3)n2)CC1 | -10.8%
Cc1cc2c(N3CCCC3)nc(N3CCCC3)nc2n1C | -24.6%
CCC(C)(NC(=O)C(CCC(N)=O)NC(=O)C1CC(O)CN1C(=O)C(C)(C)NC(=O)C(C)(C)NC(=O)C(CC(C)C)NC(=O)CNC(=O)C(NC(=O)C(C)(C)NC(=O)C(C)(C)NC(=O)C(C)(C)NC(=O)C(Cc1ccccc1)NC(C)=O)C(C)C)C(=O)N1CC(O)CC1C(=O)NC(C)(C)C(=O)NC(CO)Cc1ccccc1 (centres undefined) (Ac-F[Aib][Aib][Aib]VGL[Aib][Aib][Hyp]Q[Iva][Hyp][Aib][Phe(ol)]; configuration not given here) | 1.74% [at 12.4 µM]
O=c1cc(N2CCN(c3cccc(C(F)(F)F)c3)CC2)[nH]c(=O)n1C1CCCCC1 | -7.11%
CC(=O)O[C@@H]1CC[C@@]2(C)C(CC[C@]3(C)C2[C@H](O)C=C2[C@H]4[C@@H](C)[C@H](C)CC[C@]4(C)CC[C@]23C)[C@@]1(C)C(=O)O (some centres undefined) | -10.1% [at 57.7 µM]

Source: PubChem BioAssay (NCATS)
